Experimental findings from ChEMBL document CHEMBL4296182, “CO-ADD screening of NIH NCI Diversity Set V” are described below.

Structures are written as SMILES. For part of these data: Entries with a potency or affinity are not part of this list.

For one experiment, the system named is Staphylococcus aureus. The experiment in a line: Antibacterial activity against Staphylococcus aureus MRSA ATCC 43300 (CO-ADD:GP_020); MIC in CAMBH media using NBS plates, by Resazurin F(560/590). Format: functional. The note with it: Concentration 20 uM, ASSAY_TEST Inhibition of Bacterial Growth, detection method Resazurin, Fluorescence (ex560/em590), MEDIA CAMHB, plate type 384well, CORNING #3640, time 18 hr.

The next experiment concerns Acinetobacter baumannii. The experiment is described as follows: Antibacterial activity against Acinetobacter baumannii ATCC 19606 (CO-ADD:GN_034); MIC in CAMBH media using NBS plates, by Resazurin F(560/590). The format is functional. The following applies: Concentration 20 uM, ASSAY_TEST Inhibition of Bacterial Growth, detection method Resazurin, Fluorescence (ex560/em590), MEDIA CAMHB, plate type 384well, CORNING #3640, time 18 hr.

Another experiment relates to Escherichia coli. The experiment in a line: Antibacterial activity against Escherichia coli ATCC 25922 (CO-ADD:GN_001); MIC in CAMBH media using NBS plates, by Resazurin F(560/590). The note with it: Concentration 20 uM, ASSAY_TEST Inhibition of Bacterial Growth, detection method Resazurin, Fluorescence (ex560/em590), MEDIA CAMHB, plate type 384well, CORNING #3640, time 18 hr. The format is functional.

For a further experiment, the system named is Klebsiella pneumoniae. The note with it: Concentration 20 uM; ASSAY_TEST Inhibition of Bacterial Growth; detection method Absorption (OD600); MEDIA CAMHB; plate type 384well; NBS; CORNING #3640; time 18 hr.
For a further experiment, the system named is Candida albicans. The following applies: 20 µM.
Another experiment relates to Cryptococcus neoformans. The note with it: Concentration 20 uM; ASSAY_TEST Inhibition of Fungal Growth; detection method Resazurin; Absorption (OD600-OD570); plate type 384well; NBS; CORNING #3640.

For the molecule `CC1CO/C(=C2\C(=O)OCC2C)C1` (stereo not given), the Inhibition in the experiment with Staphylococcus aureus is 4.79%; in the experiment with Acinetobacter baumannii, -14.17%; in the experiment on Escherichia coli, 10.92%; in the experiment on Klebsiella pneumoniae, 2.95%; with Candida albicans, 41.2%; in the experiment on Cryptococcus neoformans, -12.83%.

Consider `NC(=O)c1ccc(/N=N/c2c(O)c3ccccc3[nH]c2=O)cc1`, for which the Inhibition in the experiment on Staphylococcus aureus was 1.45%; with Acinetobacter baumannii, 0.09%; in the experiment with Escherichia coli it was 1.38%; in the experiment with Klebsiella pneumoniae it was 17.01%; in the experiment with Candida albicans, 24%; in the experiment with Cryptococcus neoformans, -1.63%.

Consider `COc1cc(Cl)c(CC(=O)c2c[nH]c3ccccc23)cc1OC`, for which the Inhibition in the experiment on Staphylococcus aureus was -6.42%; in the experiment on Acinetobacter baumannii, 2.77%; in the experiment with Escherichia coli, -1.53%; in the experiment on Klebsiella pneumoniae, 5.86%; in the experiment on Candida albicans it was 3.17%; with Cryptococcus neoformans it was -1.97%.

In the case of `OC(COc1cccc2ccccc12)CN1CCN(c2ccccc2Cl)CC1` (stereo not given), the Inhibition is -4.97% with Staphylococcus aureus; 8.91% with Acinetobacter baumannii; -13.55% in the experiment with Escherichia coli; 3.22% in the experiment with Klebsiella pneumoniae; 3.81% in the experiment with Candida albicans; -4.59% in the experiment on Cryptococcus neoformans.

For the molecule `CC(C)c1ncc(CO)n1Cc1c(Cl)cccc1Cl`, the Inhibition is 10.51% in the experiment with Staphylococcus aureus; 3.11% in the experiment with Acinetobacter baumannii; 9.5% with Escherichia coli; 7.27% in the experiment with Klebsiella pneumoniae; 0.71% with Candida albicans; -9.37% in the experiment on Cryptococcus neoformans.

On to `COc1cc(NC(C)=O)c2ncccc2c1NC(C)=O`, for which the Inhibition with Staphylococcus aureus was 3.21%; in the experiment with Acinetobacter baumannii, 8.89%; in the experiment with Escherichia coli it was -13.22%; with Klebsiella pneumoniae, 18.39%; in the experiment on Candida albicans it was 5.47%; with Cryptococcus neoformans it was 12.48%.

With `CCOC(=O)c1csc(-c2ccc(COC(=O)c3ccccc3)o2)n1`, the Inhibition was 13.59% in the experiment with Staphylococcus aureus; 3.92% in the experiment with Acinetobacter baumannii; -0.69% with Escherichia coli; 10.14% in the experiment on Klebsiella pneumoniae; 4.97% in the experiment with Candida albicans; -13.35% with Cryptococcus neoformans.

Consider `CCOc1nc(OCC)c2cnn(C)c2n1`, for which the Inhibition with Staphylococcus aureus was 17.13%; in the experiment on Acinetobacter baumannii, -11.25%; in the experiment on Escherichia coli, 5.79%; with Klebsiella pneumoniae it was 6.34%; with Candida albicans it was 3.82%; in the experiment with Cryptococcus neoformans, -3.08%.

With `c1ccc2nc(NN=C3CCCCC3)ccc2c1`, the Inhibition with Staphylococcus aureus was 9.39%; with Acinetobacter baumannii, -16.84%; in the experiment with Escherichia coli it was 10.6%; in the experiment on Klebsiella pneumoniae it was 9.11%; in the experiment on Candida albicans, 3.78%; with Cryptococcus neoformans it was -6.92%.

For the molecule `CC1=C(O)C(=O)C(c2c(C)cc(C)c(Br)c2C)=C(O)C1=O`, the Inhibition is 15.91% in the experiment on Staphylococcus aureus; 1.25% with Acinetobacter baumannii; 4.64% in the experiment with Escherichia coli; 20.53% with Klebsiella pneumoniae; 19.7% with Candida albicans; -3.3% with Cryptococcus neoformans.

`Cc1cccnc1N=C(S)Nc1ncccc1C`: the Inhibition with Staphylococcus aureus was 10.58%; in the experiment on Acinetobacter baumannii, 20.87%; in the experiment with Escherichia coli, 9.06%; with Klebsiella pneumoniae, 23.76%; in the experiment on Candida albicans, 3.55%; in the experiment on Cryptococcus neoformans, -10.6%.

Consider `c1ccc2c(c1)Oc1cccc3cccc-2c13`, for which the Inhibition in the experiment on Staphylococcus aureus was 13.84%; in the experiment with Acinetobacter baumannii, -15.64%; in the experiment with Escherichia coli, 12.26%; in the experiment with Klebsiella pneumoniae, 8.47%; in the experiment on Candida albicans, 7.02%; with Cryptococcus neoformans, -13.12%.

As to `CCOC(=O)C(=O)Cc1cccnn1`, the Inhibition is 12.36% in the experiment on Staphylococcus aureus; -7.97% with Acinetobacter baumannii; 16.74% with Escherichia coli; 15.16% in the experiment with Klebsiella pneumoniae; 9.85% in the experiment on Candida albicans; -1.54% with Cryptococcus neoformans.

As to `Clc1ccccc1-c1nc2ccccc2[nH]1`, the Inhibition in the experiment with Staphylococcus aureus is 11.4%; in the experiment with Acinetobacter baumannii, -8.21%; with Escherichia coli, 9.05%; with Klebsiella pneumoniae, 12.13%; in the experiment on Candida albicans it was 4.17%; with Cryptococcus neoformans, -6.44%.

With `Oc1ncc(I)cc1I`, the Inhibition in the experiment on Staphylococcus aureus came to 37.5%; in the experiment on Acinetobacter baumannii it was 6.08%; in the experiment on Escherichia coli, 2.67%; in the experiment on Klebsiella pneumoniae, 22.74%; with Candida albicans, 4.4%; in the experiment on Cryptococcus neoformans, 23.72%.

For `COc1ccc(C(=O)Oc2cccnc2O)cc1`, the Inhibition is -4.34% in the experiment on Staphylococcus aureus; 16.28% in the experiment on Acinetobacter baumannii; -5.51% in the experiment with Escherichia coli; 12.02% with Klebsiella pneumoniae; 4.27% with Candida albicans; -4.22% in the experiment with Cryptococcus neoformans.

With `Nc1cnc(Nc2ccc(Br)cc2)nc1N.O=S(=O)(O)O`, the Inhibition in the experiment with Staphylococcus aureus was 3.44%; with Acinetobacter baumannii, 7.82%; in the experiment with Escherichia coli, -16.03%; with Klebsiella pneumoniae, 6.45%; in the experiment with Candida albicans, 3.46%; in the experiment with Cryptococcus neoformans, 6.23%.

`COc1ccc2c(C)cc(C)nc2n1`: the Inhibition with Staphylococcus aureus is 4.34%; in the experiment with Acinetobacter baumannii, -9.69%; in the experiment on Escherichia coli it was 1.95%; with Klebsiella pneumoniae, -0.51%; in the experiment on Candida albicans, 3.88%; in the experiment with Cryptococcus neoformans it was -1.59%.

Regarding `CSc1ccc(NC(=O)Nc2ccccc2C(N)=O)cc1`, the Inhibition with Staphylococcus aureus was 16.3%; in the experiment with Acinetobacter baumannii, 11.66%; in the experiment with Escherichia coli, 11.12%; in the experiment on Klebsiella pneumoniae, 15.39%; with Candida albicans it was 4.24%; in the experiment on Cryptococcus neoformans, 3.99%.

As for `CCCCc1c(C)nc(S)nc1O`, the Inhibition was 16.17% with Staphylococcus aureus; -14.45% in the experiment with Acinetobacter baumannii; 9.4% in the experiment with Escherichia coli; 7.26% with Klebsiella pneumoniae; 2.04% with Candida albicans; -3.51% with Cryptococcus neoformans.

For `CCCSc1ncnc2[nH]ncc12`, the Inhibition in the experiment with Staphylococcus aureus was 4.5%; in the experiment on Acinetobacter baumannii, -9.04%; in the experiment with Escherichia coli, 5.02%; in the experiment with Klebsiella pneumoniae it was 27.49%; in the experiment on Candida albicans it was 6.91%; with Cryptococcus neoformans, -5.45%.

As for `CC1=CC2=C(C=O)C(=O)[C@](C)(O)[C@@H](O)C2=CO1`, the Inhibition in the experiment with Staphylococcus aureus was -0.76%; with Acinetobacter baumannii it was 11.76%; in the experiment with Escherichia coli, 8.5%; in the experiment on Klebsiella pneumoniae, 9.69%; with Candida albicans it was 4.9%; with Cryptococcus neoformans it was -12.05%.

Consider `CSc1c(N(C)C)c(=O)c1=S`, for which the Inhibition in the experiment on Staphylococcus aureus is -5.31%; in the experiment with Acinetobacter baumannii it was -13.14%; in the experiment with Escherichia coli, 11.42%; in the experiment on Klebsiella pneumoniae, 6.17%; in the experiment with Candida albicans, 1.7%; in the experiment on Cryptococcus neoformans, -16.36%.

For `Nc1cc(Nc2ccc(Br)cc2)nc(N)n1`, the Inhibition was 4.17% with Staphylococcus aureus; 10.22% with Acinetobacter baumannii; -12.19% with Escherichia coli; 18.33% with Klebsiella pneumoniae; 4.62% in the experiment on Candida albicans; -4.88% in the experiment with Cryptococcus neoformans.

On to `CCC(C)NC(=O)c1cccc(C)c1` (stereo not given), for which the Inhibition in the experiment on Staphylococcus aureus was 27.07%; in the experiment on Acinetobacter baumannii, -10.03%; in the experiment on Escherichia coli, 12.99%; in the experiment with Klebsiella pneumoniae it was 13.06%; in the experiment on Candida albicans, 3.19%; in the experiment with Cryptococcus neoformans, -7.62%.
